The whole screen tested about 3,300 compounds, of which about 280 (8.5%) were called active.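 The calls were made as follows: active = mean growth inhibition over the two runs of 50% or more; inactive = mean growth inhibition under 50%.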 Only a selection was taken, and actives are over-represented in it overall.

Consider 63 compounds from PubChem BioAssay AID371 (SRMLSC, 2006).

The assay in a line: A549 NSCLC cell proliferation inhibitors – ATP luminescence, human non-small cell lung line, primary screen (AID 371).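 Also: compound exposure lasted 72 h before the ATP read; 0% = untreated cell signal and 100% = no luminescence left.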 To be noted: at 10 µM, hits give high values.
With `COc1cc(C2Nc3cccc4cccc(c34)N2)cc(OC)c1OC(C)=O`, the growth inhibition was 68.5% (active).

On to `Cc1cccc2c1NC(C)CC2C` (stereo not drawn), for which the growth inhibition was 0.83% (inactive).

`CC(C)(C)NCC(=O)c1c[nH]c2ccccc12`: the growth inhibition is -2.93% (inactive).

Turning to `O=C1c2ccccc2C(=O)N1CC1c2ccccc2CCN1C(=O)N1CCOCC1` (stereo not drawn), the growth inhibition was 5.08% (inactive).

As to `CC[C@]1(O)CC2CN(CCc3c([nH]c4ccccc34)[C@@](C(=O)OC)(c3cc4c(cc3OC)N(C=O)[C@H]3[C@@](O)(C(=O)OC)[C@H](OC(C)=O)[C@]5(CC)C=CCN6CC[C@]43[C@@H]65)C2)C1` (stereo partly drawn), the growth inhibition is 59.6% (active).

Regarding `COc1ccc(C(O)C(CN2CCOCC2)c2ccccc2)cc1` (stereo not drawn), the growth inhibition is 2.01% (inactive).

As to `O=C(Nc1cccnc1)c1cccnc1`, the growth inhibition was -4.29% (inactive).

Regarding `Cc1ccc(-c2ccccc2NC(=O)C2C3C=CC(C3)C2C(=O)O)o1` (stereo not drawn), the growth inhibition is 1.09% (inactive).

Regarding `CCOC(=O)Cc1nnc(Nc2cccc(O)c2)c2ccccc12`, the growth inhibition was -1.35% (inactive).

On to `COC(=O)CNc1nc(-c2cccnc2)nc2ccccc12`, for which the growth inhibition is 6.85% (inactive).

Turning to `CCOc1cccc(-c2nnc3sc(-c4cccs4)nn23)c1`, the growth inhibition was 2.48% (inactive).

As for `COc1cccc(-c2nc(NCc3ccco3)c3ccccc3n2)c1O`, the growth inhibition was 9.14% (inactive).

Turning to `CCn1cc(/C=N/O)c(C)n1`, the growth inhibition was -8.38% (inactive).

`OCCN=C(c1ccccc1)C12CN3CN(CN(C3)C1)C2`: the growth inhibition is -0.01% (inactive).

Turning to `CCN1CC2=C(OC(N)=C(C#N)C2c2ccccc2)/C(=C\c2ccccc2)C1` (stereo not drawn), the growth inhibition was 46.8% (inactive).

Consider `Cc1nn(C)cc1/C=N/n1nnnc1N`, for which the growth inhibition is 3.1% (inactive).

`CCN(CC)CCNC(=O)c1c(C)oc2cc(Br)c(OC)cc12`: the growth inhibition is 29.2% (inactive).

On to `Oc1c(I)cc(I)c2cccnc12`, for which the growth inhibition was 74.1% (active).

In the case of `CCSc1nc(N)c(C#N)c(-c2ccccc2Cl)c1C#N`, the growth inhibition is 3.11% (inactive).

For `CCOC(=O)c1cc2c(=O)n3cccc(C)c3nc2n(Cc2cccnc2)c1=N`, the growth inhibition is 1.61% (inactive).

Regarding `Cc1ccc2nc(NCc3ccccc3)[nH]c2c1`, the growth inhibition is 66.2% (active).

Take `COc1ccc(C=NCCCN2CCOCC2)cc1`: the growth inhibition is 2.05% (inactive).

For the compound `COc1ccccc1Nc1ncnc2c1cnn2-c1cccc(C)c1`, the growth inhibition is 6.73% (inactive).

As to `CCCCC(=O)O[C@]1(C(=O)CO)CC[C@H]2[C@@H]3CCC4=CC(=O)CC[C@]4(C)[C@H]3[C@@H](O)C[C@@]21C`, the growth inhibition was 21.6% (inactive).

As for `Oc1ccccc1-c1nc(NCCN2CCOCC2)c2ccccc2n1`, the growth inhibition is 88.2% (active).

Regarding `CCCCCSc1nc(O)cc(=O)[nH]1`, the growth inhibition is -0.41% (inactive).

As to `CN1CCN(c2ncnc3c2[nH]c2ccc(F)cc23)CC1`, the growth inhibition is 18.6% (inactive).

`Cc1ccc(C(=O)C2=C(O)C(=O)N(c3ncccn3)C2c2ccc(Cl)cc2)o1` (stereo not drawn): the growth inhibition was -6.83% (inactive).

With `C[C@@H]1C[C@H](Nc2ccccc2)c2ccccc2N1C(=O)c1cccnc1`, the growth inhibition is 53.7% (active).

`O=C(NCc1ccco1)c1ccc(=O)[nH]n1`: the growth inhibition is -4.07% (inactive).

With `O=c1[nH]c(=O)n([C@H]2C[C@H](O)[C@@H](CO)O2)cc1F`, the growth inhibition was 71% (active).

Regarding `CCO/C(C)=N/n1c2nc3ccccc3nc2c2c(=O)n(CC(C)C)c(C)nc21`, the growth inhibition was 3.19% (inactive).

With `Nn1c(SCC(=O)Nc2ccc3c(c2)OCCO3)nnc1C(F)(F)F`, the growth inhibition is 14.6% (inactive).

`OC(CNCCCN1CCCCC1)COc1ccccc1` (stereo not drawn): the growth inhibition is 4.57% (inactive).

For the compound `CCOC(=O)N1CCN(C(=O)c2cn(CC)c3cc(N4CCN(C)CC4)c(F)cc3c2=O)CC1`, the growth inhibition was 0.65% (inactive).

In the case of `CC(C)C(=O)N1CCN(c2nc(-c3ccccc3)c3c(c2C#N)CC(C)(C)OC3)CC1`, the growth inhibition is 34.1% (inactive).

Regarding `COc1ccc2[nH]c3c(N4CCN(Cc5ccc6c(c5)OCO6)CC4)ncnc3c2c1`, the growth inhibition is 76.3% (active).

As to `CC(C)N=c1cc2n(-c3ccc(Cl)cc3)c3ccccc3nc-2cc1Nc1ccc(Cl)cc1`, the growth inhibition was 92.5% (active).

With `CCC(C)n1ncn(-c2ccc(N3CCN(c4ccc(OCC5COC(Cn6cncn6)(c6ccc(Cl)cc6Cl)O5)cc4)CC3)cc2)c1=O` (stereo not drawn), the growth inhibition was 50.3% (active).

As to `COc1ccc2c(c1)[nH]c1c(=O)n(CCN(C)C)cnc12`, the growth inhibition is 4.43% (inactive).

For `O=C(Oc1oc(-c2ccco2)nc1C=Nc1ccccc1)c1ccco1`, the growth inhibition was 35.2% (inactive).

In the case of `CCCc1cc(-n2ccnc2C)n2c(nc3ccccc32)c1C#N`, the growth inhibition is -0.15% (inactive).

As to `CN(C)/C=C1\N=C(c2ccc(Cl)cc2Cl)OC1=O`, the growth inhibition was 19.7% (inactive).

For the compound `C=COC(=O)CSc1nc(-c2cccs2)ccc1C#N`, the growth inhibition was 5.33% (inactive).

With `O=S(=O)(c1ccccc1)N1CCC(N2CCCCCC2)CC1`, the growth inhibition is 11.3% (inactive).

Consider `CCN1CCc2c(C#N)c(NCc3ccccc3)nc(N(CC)CC)c2C1`, for which the growth inhibition is 67.3% (active).

As to `Oc1ccc(Br)cc1CNn1cnnc1`, the growth inhibition is 3.94% (inactive).

Take `O=C1c2ccccc2C(=O)N1CCN1CCc2ccccc21`: the growth inhibition was 8.36% (inactive).

For `CCCCSc1nc(N)c(C#N)c(-c2cccs2)c1C#N`, the growth inhibition is 40.8% (inactive).

As to `O=C(c1cncc(Br)c1)N1CCCc2ccccc21`, the growth inhibition is 8.54% (inactive).

For `CC(=O)N(Cc1ccccc1)c1ccc(C(=O)O)cc1`, the growth inhibition is -0.07% (inactive).

For the compound `O=C1CC(NCc2ccncc2)C(=O)N1c1ccc(Cl)cc1` (stereo not drawn), the growth inhibition was -4.36% (inactive).

Consider `CCCCc1nc(NCCN2CCOCC2)c(C#N)c2c1COC(C)(C)C2`, for which the growth inhibition is 1.05% (inactive).

With `Cn1nccc1C(=O)Nc1ccccc1C(=O)O`, the growth inhibition was 2.72% (inactive).

For `O=C1NC2c3ccccc3C(=O)N2c2c1cnn2-c1ccccc1` (stereo not drawn), the growth inhibition is 36.6% (inactive).

As for `CCOC(=O)N1CCN(C2OC(=O)c3ccccc32)CC1` (stereo not drawn), the growth inhibition is -1.65% (inactive).

Regarding `CCCC(=O)N1CCN(c2nc(CC(C)C)c3c(c2C#N)CCC3)CC1`, the growth inhibition is 53.8% (active).

As to `OCCN1CCN(CCCN2c3ccccc3Sc3ccc(C(F)(F)F)cc32)CC1`, the growth inhibition was 92.3% (active).

With `COCCCNC(=O)c1c(N)n(/N=C/c2cccs2)c2nc3ccccc3nc12`, the growth inhibition was 17% (inactive).

For `C[C@]12CC[C@@H]3c4ccc(O[C@@H]5O[C@H](C(=O)O)[C@@H](O)[C@H](O)[C@H]5O)cc4CC[C@H]3[C@@H]1C[C@@H](O)[C@@H]2O`, the growth inhibition is -8.48% (inactive).

`Cc1ccc(S(=O)(=O)N2CCN(c3nc(C(C)C)c4c(c3C#N)CC(C)(C)OC4)CC2)cc1`: the growth inhibition was 29.3% (inactive).

On to `COc1ccc(/C(O)=C2\C(=O)C(=O)N(c3cc(C)on3)C2c2ccccc2OC)cc1` (stereo not drawn), for which the growth inhibition was -10.7% (inactive).

Consider `CCC(=O)Oc1ccc(/C(CC)=C(\CC)c2ccc(OC(=O)CC)cc2)cc1`, for which the growth inhibition is 71.7% (active).
